Screen size: about 310,000 compounds; about 1,200 (0.39%) were called active. How the calls were made is not given here. Not all results are given here. Results with a measured potency or affinity are listed apart.
Target: Large T antigen (Simian virus 40) (UniProt P03070)
Test: TAg ATPase/helicase activity blockers – biochemical (AID 1903)
Details: SV40 large T antigen ATPase/helicase inhibition assay; at 20 µM; active compounds read high

Sequence of Large T antigen (Simian virus 40) (P03070 whole entry, looked up): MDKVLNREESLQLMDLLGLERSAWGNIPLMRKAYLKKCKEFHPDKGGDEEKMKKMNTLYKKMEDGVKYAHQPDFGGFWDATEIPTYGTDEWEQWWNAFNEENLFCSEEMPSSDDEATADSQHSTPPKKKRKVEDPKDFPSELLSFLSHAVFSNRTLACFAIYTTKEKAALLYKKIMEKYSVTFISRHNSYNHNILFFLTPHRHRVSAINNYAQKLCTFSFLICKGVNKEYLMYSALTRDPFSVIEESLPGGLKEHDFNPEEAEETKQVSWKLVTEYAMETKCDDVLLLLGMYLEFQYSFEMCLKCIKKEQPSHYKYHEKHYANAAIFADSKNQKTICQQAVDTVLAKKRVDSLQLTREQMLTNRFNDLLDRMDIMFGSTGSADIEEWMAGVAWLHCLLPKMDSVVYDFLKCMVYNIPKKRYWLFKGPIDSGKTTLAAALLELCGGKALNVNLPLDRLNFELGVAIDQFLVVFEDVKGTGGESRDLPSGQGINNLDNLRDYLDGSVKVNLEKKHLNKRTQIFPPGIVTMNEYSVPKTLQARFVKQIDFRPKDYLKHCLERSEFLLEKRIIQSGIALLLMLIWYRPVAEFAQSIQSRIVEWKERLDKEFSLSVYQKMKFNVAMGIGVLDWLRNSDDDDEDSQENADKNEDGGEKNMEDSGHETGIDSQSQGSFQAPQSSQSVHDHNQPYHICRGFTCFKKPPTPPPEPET

inhibition, inactive:
O=C(O)C1CC=CCC1C(=O)NC1CCCCC1 (stereo not given) 20.5%, CCn1ncc([N+](=O)[O-])c1C(=O)n1nc(C)cc1C 18.1%, Cn1cnc([N+](=O)[O-])c1Sc1nnc(-c2cccnc2)n1C 7.52%, Cc1onc(-c2ccccc2Cl)c1C(=O)OCC(=O)Nc1cccc(S(=O)(=O)N2CCOCC2)c1 4.68%, O=C(N/N=C/c1cccc(O)c1)c1csc2ccccc12 9.57%, CN(C)c1ccc(/C=N/NC(=O)C[n+]2ccccc2)cc1 17.6%, C/C(=N\NC(=O)c1csc2ccccc12)c1ccc(O)cc1 26.5%, O=C(CCn1cnc2ccccc21)N/N=C/c1ccccc1O 14.7%, COc1ccc(/C=N/NC(=O)CC(=O)N/N=C/c2ccc(OC)cc2)cc1 -38%, O=C(C[n+]1ccccc1)N/N=C/c1ccc(F)cc1 8.34%, O=C(CC(=O)N/N=C/c1ccc(F)cc1)N/N=C/c1ccc(F)cc1 10.6%, COc1ccc(/C=N/NC(=O)CCn2cnc3ccccc32)cc1 2.3%, CC(C)Cn1cc(C(=O)N2CCN(c3ccccn3)CC2)c2c3ccccc3n(C)c2c1=O 1.5%, COc1nc(NC(=O)c2ccc(F)cc2)nc(OC)c1-c1ccccc1 6.25%, COc1ccc(-c2csc(NC(=O)CN3C(=O)NC4(CCCC4)C3=O)n2)cc1OC 23.8%, CCCOc1ccc(-c2nc(C#N)c(NCC3CCCO3)o2)cc1 (stereo not given) 3.05%, O=C(CSc1nc2ccccc2s1)NCCCN1CCOCC1 -10.3%, COc1ccc(CCC(=O)NC2=NCCS2)cc1OC 13.6%, O=C(Nc1ccc2c(c1)OCCO2)c1ccco1 30.4%, CCOC(=O)CSc1nc2sc3c(c2c(=O)n1C1CCCCC1)CCN(C)C3 24.2%, CCC(NC(=O)c1cc(COc2ccc(Cl)cc2OC)on1)c1ccncc1 (stereo not given) 7.95%, CCn1c(CC(=O)Nc2ccc(C)c(Cl)c2)nnc1SCc1ccc(Cl)c(Cl)c1 2.82%, O=[N+]([O-])c1ccc(Cl)c2c1C1C=CCC1C(c1ccccn1)N2 (stereo not given) 21.7%, CC(C)C1Nc2c(O)cc(Cl)c([N+](=O)[O-])c2C2C=CCC21 (stereo not given) 21.4%, Cc1ccc(CNC(=O)CCC2CCCN(C(=O)c3ccc4c(c3)OCO4)C2)o1 (stereo not given) 12.7%, CNc1nc(Nc2ccc(Br)cc2)nc(N)c1[N+](=O)[O-] 9.77%, N#Cc1cnc(Nc2ccc(F)cc2)nc1N 7.13%, C[C@H](CCC(=O)O)[C@H]1CC[C@H]2[C@@H]3[C@H](O)C[C@@H]4C[C@H](O)CC[C@]4(C)[C@H]3CC[C@]12C 19.2%, C[C@H](CCC(=O)O)[C@H]1CC[C@H]2[C@@H]3CC[C@@H]4C[C@H](O)CC[C@]4(C)[C@H]3C[C@H](O)[C@]12C 12.7%, Cc1nsc2nc3c(F)c(F)c(F)c(F)c3cc12 16.9%, Cc1c(/C=N/NC(N)=O)c2ccccn2c1C(=O)c1ccncc1 15%, COc1ccc(/C=C/C(=O)OCC(=O)N2CC(=O)Nc3ccccc32)cc1 1.89%, COc1cc(/C=C/C(=O)OCC(=O)Nc2ccc(S(=O)(=O)N3CCCC3)cc2)ccc1O 24.6%, COc1ccc(/C=C/C(=O)OCC(=O)Nc2ccc(S(N)(=O)=O)cc2)cc1OC 5.77%, CCCCOc1ccc(/C=C/C(=O)OCC(=O)N2CC(=O)Nc3ccccc32)cc1OCC 14.1%, Cc1cc(C(=O)NCCC(c2ccccc2)c2ccccc2)c(C)o1 8.32%, CC1(C)Cc2cccc(Oc3cc(NN4CCCCC4)c([N+](=O)[O-])cc3[N+](=O)[O-])c2O1 1.3%, Cc1nn(C(C)C(=O)NCC2CCCO2)c(=O)c2cc3occc3n12 (stereo not given) -0.26%, COc1ccc(/C=N/NC(=O)CSc2ccccn2)cc1OC 10.6%, COc1cc(/C=N/NC(=O)CSc2ccccn2)ccc1OC(C)C 14.9%, CN(C)c1ccc(/C=N/NC(=O)CSc2ccccn2)cc1 25.6%, CCCOc1ccc(/C=N/NC(=O)CSc2ccccn2)cc1OC 3.28%, CCN(C(=O)CN1C(=S)NC(C)(C)CC1C)c1ccc(C)c(C)c1 (stereo not given) 6.37%, O=C(CSc1nnc(NC(=O)c2c(F)cccc2F)s1)Nc1ccccc1F 11.2%, CCCOc1ccccc1N1C(=O)CC(N(O)c2ccccc2)C1=O (stereo not given) 20.6%, CCNc1nc(NCC)nc(NC(N)=S)n1 1.3%, Cc1cc(C)c2nncn2n1 11.8%, O=C(O)Cc1c[nH]c2ccccc12 10.4%, NC(=O)Cc1c[nH]c2cccc(O)c12 30.1%, CCOC(=O)C1Nc2ccc(C(=O)O)cc2C2C=CCC12 (stereo not given) 16.5%, O=C(O)C1Nc2c(Cl)cc(Cl)c(Cl)c2C2C=CCC12 (stereo not given) 31%, CCOC(=O)C1Nc2ccc(C)cc2C2C=CCC12 (stereo not given) 8.94%, CCOC(=O)C1Nc2ccc(OC(F)(F)F)cc2C2C=CCC12 (stereo not given) 19.1%, Cc1ccc2c(c1)C1C=CCC1C(C(=O)NCCCN1CCOCC1)N2 (stereo not given) 12.6%, O=C(NC1CC1)C1Nc2ccc(OC(F)(F)F)cc2C2C=CCC12 (stereo not given) 6.67%, CCOC(=O)c1ccc2c(c1)C1C=CCC1C(C(=O)OCC)N2 (stereo not given) 12.4%, Cc1cc(C)c2c(c1)NC(c1cc3c(cc1Br)OCO3)C1CC=CC21 (stereo not given) 9.15%, O=S(=O)(Nc1cccc(-c2ccc(N3CCCCCC3)nn2)c1)c1ccc(C(F)(F)F)cc1 2.18%, C#CCOCCOCCOCCNc1nc(N2CCN(C(=O)Cn3cc(CCCCN)nn3)CC2)nc(N2CCN(C(=O)[C@H](C(C)C)n3cc(CCO)nn3)CC2)n1 9.84%, CC1=C(C(=O)NCc2ccccc2)C(c2cccnc2)n2ncnc2N1 (stereo not given) 0.75%

From PubChem BioAssay AID1903 (Southern Research Specialized Biocontainment Screening …, 2009)
